The source of these data is the supplement of paper PMC9588786.

Molecules are shown by their SMILES. ± gives the standard deviation of the averaged measurements.
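Also: viability read as CCK-8 absorbance at 450 nm in cells co-exposed to the GPX4 inhibitor RSL3, relative to a 0.01% DMSO vehicle control.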

This assay relates to HT-1080. Kind of assay: relative cell viability with RSL3 co-treatment (fraction of control); higher = stronger protection from RSL3-induced ferroptosis (higher viability). The settings on record: 10 µM.
Consider `O=c1ncn2nc(Sc3ccc(F)cc3F)ccc2c1-c1c(Cl)cccc1Cl`, for which the relative cell viability stood at 0.5 ± 0.14.

Regarding `Cn1cnc(N)c2ncnc1-2` [3-Methyladenine (3-MA)], the relative cell viability worked out at 0.76 ± 0.078.

On to `COc1ncc(-c2ccc3nccc(-c4ccnnc4)c3c2)cc1NS(=O)(=O)c1ccc(F)cc1F`, for which the relative cell viability came to 0.24 ± 0.14.

In the case of `Cc1cc(O)c2c(c1)C(=O)c1cccc(O)c1C2=O` [Chrysophanic Acid], the relative cell viability was 0.6567 ± 0.0058.

`COc1cc2c(Oc3ccc4[nH]c(C)cc4c3F)ncnc2cc1OCCCN1CCCC1` [Cediranib (AZD2171)]: the relative cell viability was 0.283 ± 0.023.

Consider `CCn1c(=O)c(-c2ccc(-c3cncs3)cc2Cl)cc2cnc(Nc3ccc(N4CCN(C)CC4)cc3)nc21`, for which the relative cell viability turned out to be 0.833 ± 0.032.

As to `O=C(c1ccc(Nc2nccc(-c3cc4ccccc4s3)n2)cc1)N1CCC(N2CCCC2)CC1` [IKK-16 (IKK Inhibitor VII)], the relative cell viability is 0.277 ± 0.038.

As for `CNC(=O)c1cc(COc2nnc(Nc3ccc(Cl)cc3)c3ccoc23)ccn1` [Telatinib], the relative cell viability was found to be 0.623 ± 0.057.

As for `COc1cc2ncnc(Nc3cccc(Cl)c3F)c2cc1OC(=O)N1CCN(C)C[C@H]1C`, the relative cell viability amounted to 0.617 ± 0.025.

As to `Cc1c(Cn2c(C)nc3c(C(=O)O)cc(N4CCOCC4)cc32)cccc1C(F)(F)F`, the relative cell viability was 0.823 ± 0.045.

As for `Oc1c2ccccc2c2c3c(cccc13)N=N2`, the relative cell viability came out at 0.71 ± 0.036.

In the case of `COc1ccc(S(=O)(=O)N(CCO)c2ccccc2CN(C)C/C=C/c2ccc(Cl)cc2)cc1` [KN-93 Phosphate], the relative cell viability is 0.813 ± 0.011.

In the case of `CO[C@H]1C[C@@H]2CC[C@@H](C)[C@@](O)(O2)C(=O)C(=O)N2CCCC[C@H]2C(=O)O[C@H]([C@H](C)C[C@@H]2CC[C@@H](O)[C@H](OC)C2)CC(=O)[C@H](C)/C=C(\C)[C@@H](O)[C@@H](OC)C(=O)[C@H](C)C[C@H](C)/C=C/C=C/C=C/1C` [Rapamycin (Sirolimus)], the relative cell viability amounted to 0.387 ± 0.085.

For `CN1CCN(c2ccc3nc(-c4c(N)c5c(F)cccc5[nH]c4=O)[nH]c3c2)CC1` [Dovitinib (TKI-258, CHIR-258)], the relative cell viability is 0.827 ± 0.1.

For `C=CC(=O)Nc1cc(Nc2nccc(-c3cn(C)c4ccccc34)n2)c(OC)cc1N(C)CCN(C)C` [Osimertinib (AZD9291)], the relative cell viability amounted to 0.403 ± 0.068.

For `N#C/C(=C(/N)Sc1ccc(N)cc1)c1ccccc1C(F)(F)F`, the relative cell viability was 0.913 ± 0.038.

Regarding `O=C(c1cccc(Cl)c1F)N1CCN(Cc2cccc(Nc3nccs3)n2)CC1`, the relative cell viability was found to be 0.573 ± 0.049.

In the case of `CO[C@H]1C[C@@H]2CC[C@@H](C)[C@@](O)(O2)C(=O)C(=O)N2CCCC[C@H]2C(=O)O[C@H]([C@H](C)C[C@@H]2CC[C@@H](OP(C)(C)=O)[C@H](OC)C2)CC(=O)[C@H](C)/C=C(\C)[C@@H](O)[C@@H](OC)C(=O)[C@H](C)C[C@H](C)/C=C/C=C/C=C/1C` [Ridaforolimus (Deforolimus, MK-8669)], the relative cell viability worked out at 0.847 ± 0.14.

With `S=C(NCc1ccc2c(c1)OCO2)N1CCN(c2ncnc3c2oc2ccccc23)CC1` [Amuvatinib (MP-470)], the relative cell viability worked out at 0.55 ± 0.072.

Regarding `COc1cc2ncnc(Nc3ccc(F)c(Cl)c3)c2cc1OCCCN1CCOCC1` [Gefitinib (ZD1839)], the relative cell viability is 0.66 ± 0.072.

With `Cc1c(NC(=O)OC[C@@H]2COCCN2)cn2ncnc(Nc3ccc4c(cnn4Cc4cccc(F)c4)c3)c12`, the relative cell viability amounted to 0.793 ± 0.023.

Consider `Oc1ccc(Nc2nc(-c3ccc(Cl)cc3)cs2)cc1`, for which the relative cell viability stood at 0.66 ± 0.095.

In the case of `COc1cc(N2CCC(N3CCN(C)CC3)CC2)ccc1Nc1ncnc(Nc2ccccc2S(=O)(=O)C(C)C)n1`, the relative cell viability is 0.807 ± 0.023.

In the case of `Cn1cc(/C=C2\C(=O)Nc3cccnc32)c2ccccc21`, the relative cell viability worked out at 0.927 ± 0.015.
